The record followed here is PubChem BioAssay.

One experiment addresses Albumin (Bos taurus) (UniProt P02769). As to the kind of experiment: compounds binding labelled BSA control protein – biochemical, small-molecule microarray, Alexa647 label, 635/667 nm fluorescence, artefact control for SMM control protein annotation, profiling panel (AID 1118).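 Note: score merges 667 nm emission intensity and signal-to-noise per printed compound spot.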 The following applies: BSA-A647 binding, fluorescence 635 nm, higher = more signal.
Experiment [1] in a line: probe aXIP binding to arrayed compounds – biochemical, NeuroSMM set, 635/667 nm fluorescence, primary screen (AID 1119).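 Note: probe is the protein aXip251-270 applied at 1 µg/mL to compound-printed slides; binding of probe to printed compounds measured as 667 nm fluorescence plus signal to noise.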 The following applies: small-molecule microarray, higher = more signal, called active from +8 up or from −8 down.
Experiment [2] is described as follows: probe aNOTCH3 binding on compound microarray – biochemical, small-molecule microarray, 635/667 nm fluorescence, primary screen (AID 1120).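 Note: probe is a biotin-tagged antibody raised against NOTCH3 rather than NOTCH3 protein; score merges spot fluorescence near 667 nm with spot signal to noise.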 The following applies: higher = more signal.
Experiment [3] can be described thus: probe aNOTCH2 binding on compound microarray – biochemical, small-molecule microarray, 635/667 nm fluorescence, primary screen (AID 1121).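 Note: score merges feature fluorescence read at 667 nm with its signal to noise.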 The conditions noted are these: higher = more signal.
The target in experiment [4] is Carbonic anhydrase 2 (Homo sapiens) (UniProt P00918). The experiment is described as follows: compounds binding carbonic anhydrase 2 – biochemical, small-molecule microarray, Alexa647-labelled CAII, profiling panel (AID 1122). The following applies: CAII-A647 binding fluorescence, higher = more signal.
The nature of experiment [5]: COS7 lysate on small-molecule microarray, probe aHis, 635 nm (AID 1123).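 Note: z-score combines 667nm fluorescence intensity with signal-to-noise per printed compound spot.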 The conditions noted are these: COS7 cell lysate, fluorescence, higher = more signal.
Experiment [6] is described as follows: probe aLAP1 signal on lysate-treated microarray – cell lysate, small-molecule microarray, COS7 lysate, primary screen (AID 1124).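 Note: lysate comes from COS7 cells expressing LAP1 and is applied at 0.3 µg/mL; score merges spot fluorescence near 667 nm with signal-to-noise over triplicate slides.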 The conditions noted are these: probe aLAP1, fluorescence, higher = more signal.
The subject of the next experiment is Sam68 (KHDRBS1). As to the kind of experiment: compounds binding KHDRBS1 protein – biochemical, small-molecule microarray, 635 nm fluorescence, primary screen (AID 1125).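 Note: score merges 667 nm channel intensity with signal to noise over triplicate slides.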 The conditions noted are these: higher = more signal.
The subject of experiment [7] is Chordin-like protein 2 (CHRDL2). The experiment is described as follows: compounds binding chordin-like 2 – biochemical, small-molecule microarray, 635 nm fluorescence, primary screen (AID 1126).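 Note: printed compound slides probed with Chrdl2 protein at 4 µg/mL for 1 h at 4 C; score merges 667 nm emission intensity with signal to noise over three replicate slides.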 The following applies: fluorescence 635 nm, higher = more signal.
Experiment [8] concerns the target Concanavalin-A (Canavalia ensiformis) (UniProt P02866). The experiment is described as follows: compounds binding concanavalin A lectin – biochemical, small-molecule microarray, Alexa647 label, 635 nm, artefact control for SMM control protein annotation, primary screen (AID 1127).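 Note: z combines 667 nm emission intensity with signal-to-noise across three replicate slides.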 The following applies: ConA-A647 binding fluorescence, higher = more signal.
A short description of experiment [9]: compounds binding Alexa647 anti-His antibody – biochemical, small-molecule microarray, 635 nm fluorescence, artefact control for SMM control protein annotation, primary screen (AID 1128).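 Note: score merges feature fluorescence with signal-to-noise for each printed compound spot.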 The following applies: higher = more signal.
Experiment [10] relates to Human papillomavirus type 1a E7 protein (residues 1-88). The experiment is described as follows: HPV1a E7 small-molecule binders, primary screen, biochemical, small-molecule microarray, residues 1-88, 635 nm (AID 1129). The conditions noted are these: small-molecule microarray binding, fluorescence 635 nm; higher = more signal.
Experiment [11] deals with Focal adhesion kinase 1 (Homo sapiens) (UniProt Q05397). The experiment is described as follows: PTK2 protein binding on printed compound slides – biochemical, small-molecule microarray, 635/667 nm fluorescence, BSA, DTT, primary screen (AID 1130).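 Note: composite of spot emission at 667 nm and signal to noise over triplicate slides.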 The following applies: 635 nm fluorescence, higher = more signal.
Sequence of Focal adhesion kinase 1 (Homo sapiens) (Q05397 whole entry, looked up): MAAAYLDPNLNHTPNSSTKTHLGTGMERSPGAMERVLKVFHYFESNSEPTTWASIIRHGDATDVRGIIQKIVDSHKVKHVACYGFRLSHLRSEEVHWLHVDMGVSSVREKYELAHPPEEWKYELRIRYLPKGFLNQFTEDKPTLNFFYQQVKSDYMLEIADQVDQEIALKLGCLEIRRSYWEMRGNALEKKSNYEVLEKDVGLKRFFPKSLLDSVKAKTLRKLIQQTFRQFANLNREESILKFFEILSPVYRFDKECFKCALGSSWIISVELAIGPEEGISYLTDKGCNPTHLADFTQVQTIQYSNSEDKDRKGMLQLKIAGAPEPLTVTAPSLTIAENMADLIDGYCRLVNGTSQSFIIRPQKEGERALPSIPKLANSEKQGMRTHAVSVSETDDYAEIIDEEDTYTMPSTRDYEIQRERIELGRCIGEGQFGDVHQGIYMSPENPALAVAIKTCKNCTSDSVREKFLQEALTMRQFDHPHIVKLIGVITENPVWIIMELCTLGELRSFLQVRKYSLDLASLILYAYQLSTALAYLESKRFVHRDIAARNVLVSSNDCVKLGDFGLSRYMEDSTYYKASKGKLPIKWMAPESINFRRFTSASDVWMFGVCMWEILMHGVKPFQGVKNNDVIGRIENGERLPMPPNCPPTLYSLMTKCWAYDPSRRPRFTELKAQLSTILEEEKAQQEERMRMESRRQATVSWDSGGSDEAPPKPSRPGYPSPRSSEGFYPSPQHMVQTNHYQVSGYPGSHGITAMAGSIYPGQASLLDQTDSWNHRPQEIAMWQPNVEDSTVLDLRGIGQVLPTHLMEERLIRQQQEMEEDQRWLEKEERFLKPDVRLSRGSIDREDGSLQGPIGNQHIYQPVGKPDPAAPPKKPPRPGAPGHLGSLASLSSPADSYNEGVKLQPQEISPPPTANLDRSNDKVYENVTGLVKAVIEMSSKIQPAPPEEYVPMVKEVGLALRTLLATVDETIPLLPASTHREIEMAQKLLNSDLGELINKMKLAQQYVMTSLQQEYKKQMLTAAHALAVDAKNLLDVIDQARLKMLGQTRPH
Experiment [12] relates to Fibrinogen (Alexa647-labelled). As to the kind of experiment: Alexa647-fibrinogen binding to printed small molecules – biochemical, small-molecule microarray, 635/667 nm fluorescence, artefact control for SMM control-protein annotation, profiling panel (AID 1131).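 Note: z-score merges 667 nm fluorescence with per-spot signal-to-noise over triplicate slides.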 The conditions noted are these: fibrinogen-A647 binding fluorescence, higher = more signal.
For experiment [13], the target named is Follistatin (Homo sapiens) (UniProt P19883). The experiment is described as follows: FST protein binding to printed compounds – biochemical, small-molecule microarray, 635/667 nm fluorescence, primary screen (AID 1132). The following applies: 635 nm fluorescence, higher = more signal.
Sequence of Follistatin (Homo sapiens) (P19883 whole entry, looked up): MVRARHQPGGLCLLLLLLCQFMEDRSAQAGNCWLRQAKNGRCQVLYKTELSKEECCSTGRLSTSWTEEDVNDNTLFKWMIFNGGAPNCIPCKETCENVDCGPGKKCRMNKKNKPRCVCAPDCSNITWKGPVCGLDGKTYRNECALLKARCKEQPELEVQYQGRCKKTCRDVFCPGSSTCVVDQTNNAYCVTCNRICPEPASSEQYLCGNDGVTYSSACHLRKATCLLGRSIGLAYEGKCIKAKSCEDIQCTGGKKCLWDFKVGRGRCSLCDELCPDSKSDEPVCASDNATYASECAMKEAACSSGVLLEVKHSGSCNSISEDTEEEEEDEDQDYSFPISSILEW
In experiment [14] the target is Fibroblast growth factor 2 (Homo sapiens) (UniProt P09038). The experiment is described as follows: basic fibroblast growth factor binding to printed compounds – biochemical, small-molecule microarray, 635/667 nm fluorescence, primary screen (AID 1133). The following applies: FGF2, fluorescence 635/667, higher = more signal.
Sequence of Fibroblast growth factor 2 (Homo sapiens) (P09038 whole entry, looked up): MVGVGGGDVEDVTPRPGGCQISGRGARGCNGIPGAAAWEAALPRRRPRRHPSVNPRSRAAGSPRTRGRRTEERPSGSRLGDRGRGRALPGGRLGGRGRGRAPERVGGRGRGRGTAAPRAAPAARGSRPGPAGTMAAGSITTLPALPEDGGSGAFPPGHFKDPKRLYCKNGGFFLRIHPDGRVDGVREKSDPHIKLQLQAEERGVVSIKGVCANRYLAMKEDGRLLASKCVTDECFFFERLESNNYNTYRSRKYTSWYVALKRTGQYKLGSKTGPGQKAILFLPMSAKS
The nature of experiment [15]: JC-1 mitochondrial potential readout, lung cancer cells – cell-based, A549, JC-1 fluorescence, basal, 24 h, 100 nL, profiling panel (AID 1138).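 Note: A549 lung adenocarcinoma cells under basal conditions with no added stimulus; test concentration not given here.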 The following applies: higher = more signal.
A further experiment concerns Lefty1. As to the kind of experiment: Lefty1 protein binding to printed compounds – biochemical, small-molecule microarray, 635/667 nm fluorescence, primary screen (AID 1139). The conditions noted are these: fluorescence 635/667, higher = more signal.
Experiment [16] deals with wheat germ agglutinin (Triticum aestivum), Alexa647-labelled. The experiment is described as follows: Alexa647-WGA lectin binding to printed small molecules – biochemical, small-molecule microarray, 635/667 nm fluorescence, artefact control for SMM control-protein annotation, profiling panel (AID 1140).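 Note: score merges 667 nm feature emission with signal to noise over triplicate slides.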 The conditions noted are these: WGA-A647 binding, 635 nm fluorescence, higher = more signal.

Experiment [17] concerns the target Luciferin 4-monooxygenase (Photinus pyralis) (UniProt P08659). The experiment is described as follows: inhibition of purified Photinus pyralis luciferase – biochemical, luminescence, purified enzyme, 2006 set, primary screen (AID 1141).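 Note: cell-free assay with purified firefly luciferase at 100 ng per well in PBS; test concentration not given here.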 The following applies: purified firefly luciferase, SteadyGlo luminescence, 30 min; higher = more signal, called active from +8 up or from −8 down.

Calls of active or inactive are those of the source.

Sequence of Concanavalin-A (Canavalia ensiformis) (P02866 whole entry, looked up): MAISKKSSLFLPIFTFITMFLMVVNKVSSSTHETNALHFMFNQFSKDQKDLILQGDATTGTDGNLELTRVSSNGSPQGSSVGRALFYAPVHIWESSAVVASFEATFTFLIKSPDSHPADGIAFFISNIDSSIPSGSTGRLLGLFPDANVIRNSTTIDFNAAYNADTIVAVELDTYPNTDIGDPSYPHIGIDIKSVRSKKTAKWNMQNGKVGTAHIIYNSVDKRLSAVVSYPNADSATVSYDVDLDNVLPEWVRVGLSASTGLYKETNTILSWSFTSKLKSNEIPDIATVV
Sequence of Albumin (Bos taurus) (P02769 whole entry, looked up): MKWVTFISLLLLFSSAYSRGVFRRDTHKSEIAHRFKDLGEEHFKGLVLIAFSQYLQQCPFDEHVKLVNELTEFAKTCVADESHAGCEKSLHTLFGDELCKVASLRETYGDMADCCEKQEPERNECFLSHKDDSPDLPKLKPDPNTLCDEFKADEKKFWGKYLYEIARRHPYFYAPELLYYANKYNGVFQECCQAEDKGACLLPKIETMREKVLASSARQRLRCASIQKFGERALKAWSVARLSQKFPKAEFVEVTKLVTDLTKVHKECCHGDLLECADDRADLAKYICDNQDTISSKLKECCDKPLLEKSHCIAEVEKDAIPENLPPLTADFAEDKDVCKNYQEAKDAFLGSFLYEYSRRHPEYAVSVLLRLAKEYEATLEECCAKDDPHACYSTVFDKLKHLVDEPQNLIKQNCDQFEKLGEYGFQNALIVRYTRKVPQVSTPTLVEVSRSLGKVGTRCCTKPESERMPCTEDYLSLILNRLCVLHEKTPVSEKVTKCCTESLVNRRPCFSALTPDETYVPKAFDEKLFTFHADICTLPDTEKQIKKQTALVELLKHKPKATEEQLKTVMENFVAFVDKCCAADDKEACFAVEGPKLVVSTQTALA
Sequence of Luciferin 4-monooxygenase (Photinus pyralis) (P08659 whole entry, looked up): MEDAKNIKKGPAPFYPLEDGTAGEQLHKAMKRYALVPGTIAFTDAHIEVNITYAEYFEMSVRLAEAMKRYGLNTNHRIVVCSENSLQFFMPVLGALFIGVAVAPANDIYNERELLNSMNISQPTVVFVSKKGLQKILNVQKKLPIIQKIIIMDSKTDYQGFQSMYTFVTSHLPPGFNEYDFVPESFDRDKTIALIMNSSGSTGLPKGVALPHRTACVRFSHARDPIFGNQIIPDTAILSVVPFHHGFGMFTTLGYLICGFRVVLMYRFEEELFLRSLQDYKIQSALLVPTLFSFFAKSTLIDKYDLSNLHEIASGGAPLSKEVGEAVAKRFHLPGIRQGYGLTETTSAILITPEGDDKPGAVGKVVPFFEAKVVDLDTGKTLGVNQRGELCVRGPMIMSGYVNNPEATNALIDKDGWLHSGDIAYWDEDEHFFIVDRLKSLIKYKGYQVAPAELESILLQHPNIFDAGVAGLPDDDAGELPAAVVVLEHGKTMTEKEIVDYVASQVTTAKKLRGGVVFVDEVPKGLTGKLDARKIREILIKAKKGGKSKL

For the molecule `CN1C(=O)C2C=CC(C(O)c3ccc(F)cc3)N(Nc3ccccc3)C2C1=O` (stereo not given), the composite z-score in the experiment with Albumin (Bos taurus) is 0.884; in experiment [2], 0.0562; in experiment [3], -0.14; in [4], 0.721; in experiment [5], 1.64; in experiment [6] it was -0.481. Further, the composite z-score was 0.57 with Sam68 (KHDRBS1); -0.623 in [7]; 0.808 in experiment [8]; 2.27 in experiment [9]; 1.14 in experiment [10]; 1.04 in experiment [11]. Also, the composite z-score in [12] was 0.802; in experiment [13], 0.576; in experiment [14] it was -0.319; in the experiment on Lefty1 it was 0.253; in [16] it was 0.0088. Moreover, in [1], the composite Z-score was 0.21 (inactive). Also, the z-score in [15] was -0.575; in experiment [17], -0.112 (inactive).

Turning to `COC(=O)c1nc2oc1CC[C@@H](CO)NC(=O)N(C)Cc1cnnn1C[C@H](Cc1ccccc1)NC2=O`, the composite z-score with Albumin (Bos taurus) was 0.771; in experiment [2] it was -0.182; in experiment [3] it was -0.167; in experiment [4] it was 0.853; in experiment [5] it was 0.205; in experiment [6], 0.321. Further, the composite z-score with Sam68 (KHDRBS1) was -0.0671; in experiment [7], -0.873; in experiment [8], -0.343; in experiment [9], -0.0727; in experiment [10] it was -0.405; in experiment [11], -0.302. For the same molecule, the composite z-score was 0.779 in [12]; -0.701 in experiment [13]; -0.403 in experiment [14]; -0.281 with Lefty1; 1.03 in [16]. Further, the composite Z-score in experiment [1] was 0.15 (inactive). The values for the z-score in experiment [15] and in experiment [17] were 0.9 and 0.782 (inactive), respectively.

With `COCCOC(=O)N1C(=O)[C@@]2(c3cc(C#CCNC(N)=O)ccc31)[C@H](C(=O)N1CCc3cc(OC)c(OC)cc3C1)[C@H]1C(=O)O[C@H](c3ccccc3)[C@H](c3ccccc3)N1[C@@H]2c1ccccc1OCCO`, the composite z-score with Albumin (Bos taurus) is 0.577; in experiment [2], 0.123; in experiment [3], -0.126; in [4], 0.577; in experiment [5] it was 1.33; in [6] it was 0.383. For the same molecule, the composite z-score with Sam68 (KHDRBS1) is 1.29; in experiment [7], 0.855; in experiment [8] it was 0.794; in experiment [9], 1.16; in experiment [10] it was 0.778; in experiment [11], 0.378. In addition, the composite z-score was determined as 0.757 in experiment [12]; 1.2 in [13]; 1.48 in experiment [14]; 0.716 with Lefty1; 0.524 in [16]. Also, in [1], the composite Z-score is -0.0476 (inactive). The z-score in experiment [15] is -1.12; in experiment [17] it was -0.709 (inactive).

Turning to `CC(C)C[C@@H]1NC(=O)[C@@H]2C[C@H](C(=O)NCCCCCN)[C@H](c3ccc(O)cc3)N2C1=O`, the composite z-score in the experiment with Albumin (Bos taurus) is 0.85; in experiment [2], -0.169; in [3], -0.102; in experiment [4], 0.577; in [5] it was 1.48; in experiment [6], 0.17. For the same molecule, the composite z-score came to 1.33 in the experiment on Sam68 (KHDRBS1); 0.25 in [7]; 1.17 in experiment [8]; 0.854 in experiment [9]; 1.15 in [10]; 0.269 in experiment [11]. Also, the composite z-score was determined as 0.761 in experiment [12]; 1.43 in experiment [13]; 1.66 in experiment [14]; 1.3 in the experiment on Lefty1; 0.899 in experiment [16]. Besides, the composite Z-score in [1] was -0.285 (inactive). The z-score in [15] is -0.188; in experiment [17], -0.348 (inactive).

With `[N-]=[N+]=NCc1ccccc1[C@@H]1OC(c2ccc(OCCCO)cc2)=N[C@]1(CCS(=O)(=O)c1ccccc1)C(=O)NCC(O)CO` (stereo not given in full), the composite z-score was 0.979 with Albumin (Bos taurus); 0.13 in experiment [2]; 0.208 in [3]; 0.526 in experiment [4]; 3.18 in experiment [5]; 1.01 in [6]. Further, the composite z-score was 1.29 with Sam68 (KHDRBS1); -0.563 in [7]; 1.18 in experiment [8]; 2.39 in experiment [9]; 1.28 in [10]; 0.546 in experiment [11]. The composite z-score in [12] was 1.03; in experiment [13], 1.29; in experiment [14], 1.05; in the experiment with Lefty1, 0.171; in [16], 1.16. For the same molecule, the composite Z-score in experiment [1] was 0.131 (inactive). Further, the z-score in experiment [15] was -0.145; in experiment [17] it was -1.93 (inactive).
